Experimental findings from PubChem BioAssay AID651937 (The Scripps Research Institute Molecular Screening Center, 2012) are described below.

Some of the results follow. Unmarked numbers belong to inactive results. Activity calls are given as the source filed them. Rule as the data show it: active = IC50 below about 9 µM; inactive = the rest. Some results are limits rather than exact numbers.

The assay is described as follows: compound binding to PGV04 antibody – biochemical, TR-FRET, distinct HIV envelope site, counter-screen for PG9 antibody binder project, dose response (AID 651937). The following applies: TR-FRET binding to control antibody PGV04.
Consider `Cc1cccc(Nc2nc3c(S(=O)(=O)c4ccccc4)nnn3c3ccccc23)c1C`, for which the 50% inhibitory concentration (IC50) was 2.86 µM (active).

For the compound `S=c1[nH]c2ccccc2c2ccccc12`, the IC50 was 36.4 µM.

In the case of `CC1(C)Cc2ccccc2-c2[nH]c(=S)[nH]c(=O)c21`, the IC50 is 38.1 µM.

With `O=C(Oc1ccccc1)Oc1ccc2c(c1)oc(=O)c1ccccc12`, the concentration for half-maximal inhibition (IC50) was 2.5 µM (active).

With `COc1ccc(-c2c(C)nn3c(N4CCC(C(=O)N5CCCCC5)CC4)cc(C)nc23)cc1OC`, the IC50 is 56.5 µM. Regarding `COC(=O)C1=C(C)N(Cc2ccccc2C(F)(F)F)C(=NCc2ccc(OC)cc2)NC1c1cccc(C(F)(F)F)c1` (configuration not stated), the IC50 is more than 67 µM. Turning to `O=C(Nc1nnc(-c2ccccc2F)s1)c1ccccc1F`, the IC50 was 14.3 µM.

The term IC50 denotes the midpoint of a concentration-inhibition curve.
